{"source": "ChEMBL document CHEMBL1961873", "about": "“Compounds: GSK PKIS; Assays: Nanosyn kinase panel” (2012)", "key": {"[1]": {"tested_on": "Epidermal growth factor receptor (Homo sapiens), P00533 [L858R,T790M]", "conditions": "at 0.1 µM"}, "[2]": {"tested_on": "Epidermal growth factor receptor (Homo sapiens), P00533 [L858R,T790M]", "conditions": "at 1 µM"}, "[3]": {"target": "Ephrin type-A receptor 2 (Homo sapiens) (UniProt P29317)", "conditions": "at 0.1 µM"}, "[4]": {"target": "Ephrin type-A receptor 2 (Homo sapiens) (UniProt P29317)", "conditions": "at 1 µM"}, "[5]": {"target": "Ephrin type-A receptor 3 (Homo sapiens) (UniProt P29320)", "conditions": "at 0.1 µM"}, "[6]": {"target": "Ephrin type-A receptor 3 (Homo sapiens) (UniProt P29320)", "conditions": "at 1 µM"}, "[7]": {"target": "Ephrin type-A receptor 4 (Homo sapiens) (UniProt P54764)", "conditions": "at 0.1 µM"}, "[8]": {"target": "Ephrin type-A receptor 4 (Homo sapiens) (UniProt P54764)", "conditions": "at 1 µM"}, "[9]": {"target": "Ephrin type-B receptor 2 (Homo sapiens) (UniProt P29323)", "conditions": "at 0.1 µM"}, "[10]": {"target": "Ephrin type-B receptor 2 (Homo sapiens) (UniProt P29323)", "conditions": "at 1 µM"}, "[11]": {"target": "Ephrin type-B receptor 3 (Homo sapiens) (UniProt P54753)", "conditions": "at 0.1 µM"}, "[12]": {"target": "Ephrin type-B receptor 3 (Homo sapiens) (UniProt P54753)", "conditions": "at 1 µM"}, "[13]": {"target": "Ephrin type-B receptor 4 (Homo sapiens) (UniProt P54760)", "conditions": "at 0.1 µM"}, "[14]": {"target": "Ephrin type-B receptor 4 (Homo sapiens) (UniProt P54760)", "conditions": "at 1 µM"}, "[15]": {"target": "Receptor tyrosine-protein kinase erbB-2 (Homo sapiens) (UniProt P04626)", "conditions": "at 0.1 µM"}, "[16]": {"target": "Receptor tyrosine-protein kinase erbB-2 (Homo sapiens) (UniProt P04626)", "conditions": "at 1 µM"}, "[17]": {"target": "Receptor tyrosine-protein kinase erbB-4 (Homo sapiens) (UniProt Q15303)", "conditions": "at 0.1 µM"}, "[18]": {"target": "Receptor tyrosine-protein kinase erbB-4 (Homo sapiens) (UniProt Q15303)", "conditions": "at 1 µM"}, "[19]": {"target": "Tyrosine-protein kinase Fer (Homo sapiens) (UniProt P16591)", "conditions": "at 0.1 µM"}, "[20]": {"target": "Tyrosine-protein kinase Fer (Homo sapiens) (UniProt P16591)", "conditions": "at 1 µM"}, "[21]": {"target": "Tyrosine-protein kinase Fes/Fps (Homo sapiens) (UniProt P07332)", "conditions": "at 0.1 µM"}, "[22]": {"target": "Tyrosine-protein kinase Fes/Fps (Homo sapiens) (UniProt P07332)", "conditions": "at 1 µM"}, "[23]": {"target": "Fibroblast growth factor receptor 1 (Homo sapiens) (UniProt P11362)", "conditions": "at 0.1 µM"}, "[24]": {"target": "Fibroblast growth factor receptor 1 (Homo sapiens) (UniProt P11362)", "conditions": "at 1 µM"}, "[25]": {"target": "Fibroblast growth factor receptor 2 (Homo sapiens) (UniProt P21802)", "conditions": "at 0.1 µM"}, "[26]": {"target": "Fibroblast growth factor receptor 2 (Homo sapiens) (UniProt P21802)", "conditions": "at 1 µM"}, "[27]": {"target": "Fibroblast growth factor receptor 3 (Homo sapiens) (UniProt P22607)", "conditions": "at 0.1 µM"}, "[28]": {"target": "Fibroblast growth factor receptor 3 (Homo sapiens) (UniProt P22607)", "conditions": "at 1 µM"}, "[29]": {"target": "Fibroblast growth factor receptor 4 (Homo sapiens) (UniProt P22455)", "conditions": "at 0.1 µM"}, "[30]": {"target": "Fibroblast growth factor receptor 4 (Homo sapiens) (UniProt P22455)", "conditions": "at 1 µM"}, "[31]": {"target": "Tyrosine-protein kinase Fgr (Homo sapiens) (UniProt P09769)", "conditions": "at 0.1 µM"}, "[32]": {"target": "Tyrosine-protein kinase Fgr (Homo sapiens) (UniProt P09769)", "conditions": "at 1 µM"}, "[33]": {"target": "Vascular endothelial growth factor receptor 1 (Homo sapiens) (UniProt P17948)", "sequence (P17948 whole entry)": "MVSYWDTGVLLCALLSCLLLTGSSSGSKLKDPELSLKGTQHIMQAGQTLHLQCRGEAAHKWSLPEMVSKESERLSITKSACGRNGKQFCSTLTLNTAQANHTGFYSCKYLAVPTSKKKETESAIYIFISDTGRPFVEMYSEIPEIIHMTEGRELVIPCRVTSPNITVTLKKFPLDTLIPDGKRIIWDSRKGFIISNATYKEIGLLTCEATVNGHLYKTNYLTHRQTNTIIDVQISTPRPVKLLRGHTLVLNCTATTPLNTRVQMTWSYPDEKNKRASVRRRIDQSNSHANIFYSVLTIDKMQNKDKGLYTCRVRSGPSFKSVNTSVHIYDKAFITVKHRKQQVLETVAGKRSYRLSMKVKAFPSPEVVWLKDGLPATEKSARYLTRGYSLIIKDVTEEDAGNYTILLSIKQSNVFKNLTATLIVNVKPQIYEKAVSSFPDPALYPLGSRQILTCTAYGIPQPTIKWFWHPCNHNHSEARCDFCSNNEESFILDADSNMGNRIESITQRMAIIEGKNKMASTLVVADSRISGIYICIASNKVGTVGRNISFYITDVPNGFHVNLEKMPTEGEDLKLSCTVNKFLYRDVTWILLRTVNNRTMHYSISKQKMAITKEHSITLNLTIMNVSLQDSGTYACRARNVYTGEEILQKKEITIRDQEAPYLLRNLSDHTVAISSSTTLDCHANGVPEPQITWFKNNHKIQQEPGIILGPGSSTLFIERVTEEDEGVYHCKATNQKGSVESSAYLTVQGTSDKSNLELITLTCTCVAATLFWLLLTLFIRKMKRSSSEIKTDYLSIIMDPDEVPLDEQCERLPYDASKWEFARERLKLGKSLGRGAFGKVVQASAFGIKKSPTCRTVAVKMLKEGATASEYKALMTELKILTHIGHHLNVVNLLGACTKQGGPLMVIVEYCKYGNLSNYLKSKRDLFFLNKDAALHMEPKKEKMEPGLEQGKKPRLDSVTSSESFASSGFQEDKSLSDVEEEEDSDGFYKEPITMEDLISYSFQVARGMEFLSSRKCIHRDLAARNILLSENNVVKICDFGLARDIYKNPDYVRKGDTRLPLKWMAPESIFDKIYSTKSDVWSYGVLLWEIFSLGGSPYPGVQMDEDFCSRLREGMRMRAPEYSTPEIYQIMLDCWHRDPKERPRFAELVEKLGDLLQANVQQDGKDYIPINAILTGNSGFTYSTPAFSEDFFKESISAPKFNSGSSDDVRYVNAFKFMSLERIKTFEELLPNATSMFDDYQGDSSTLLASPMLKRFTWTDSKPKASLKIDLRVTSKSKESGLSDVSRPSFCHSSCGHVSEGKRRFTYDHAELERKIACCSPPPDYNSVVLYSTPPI", "conditions": "at 0.1 µM"}, "[34]": {"target": "Vascular endothelial growth factor receptor 1 (Homo sapiens) (UniProt P17948)", "conditions": "at 1 µM"}, "[35]": {"target": "Receptor-type tyrosine-protein kinase FLT3 (Homo sapiens) (UniProt P36888)", "conditions": "at 0.1 µM"}, "[36]": {"target": "Receptor-type tyrosine-protein kinase FLT3 (Homo sapiens) (UniProt P36888)", "conditions": "at 1 µM"}, "[37]": {"tested_on": "Receptor-type tyrosine-protein kinase FLT3 (Homo sapiens), P36888 [D835Y]", "conditions": "at 0.1 µM"}, "[38]": {"target": "Non-receptor tyrosine-protein kinase TYK2 (Homo sapiens) (UniProt P29597)", "conditions": "at 1 µM"}, "[39]": {"target": "Tyrosine-protein kinase receptor TYRO3 (Homo sapiens) (UniProt Q06418)", "conditions": "at 0.1 µM"}, "[40]": {"target": "Tyrosine-protein kinase receptor TYRO3 (Homo sapiens) (UniProt Q06418)", "conditions": "at 1 µM"}, "[41]": {"target": "Tyrosine-protein kinase Yes (Homo sapiens) (UniProt P07947)", "sequence (P07947 2-543 limits assumed)": "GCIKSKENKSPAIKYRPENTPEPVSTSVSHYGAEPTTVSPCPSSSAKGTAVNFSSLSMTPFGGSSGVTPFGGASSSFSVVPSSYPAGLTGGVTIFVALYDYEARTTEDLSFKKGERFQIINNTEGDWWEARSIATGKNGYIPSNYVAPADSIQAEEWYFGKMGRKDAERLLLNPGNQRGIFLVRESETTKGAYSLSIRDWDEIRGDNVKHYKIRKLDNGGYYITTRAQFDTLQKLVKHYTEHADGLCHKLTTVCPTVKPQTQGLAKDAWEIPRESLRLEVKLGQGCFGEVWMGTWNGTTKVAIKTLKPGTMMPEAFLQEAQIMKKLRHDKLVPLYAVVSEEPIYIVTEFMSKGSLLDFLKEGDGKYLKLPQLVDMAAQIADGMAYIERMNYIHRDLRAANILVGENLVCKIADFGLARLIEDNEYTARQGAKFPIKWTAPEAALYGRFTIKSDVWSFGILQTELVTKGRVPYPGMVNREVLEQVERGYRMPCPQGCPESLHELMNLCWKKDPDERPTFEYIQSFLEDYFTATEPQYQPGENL", "conditions": "at 0.1 µM"}, "[42]": {"target": "Tyrosine-protein kinase Yes (Homo sapiens) (UniProt P07947)", "conditions": "at 1 µM"}, "[43]": {"target": "Tyrosine-protein kinase ZAP-70 (Homo sapiens) (UniProt P43403)", "conditions": "at 0.1 µM"}, "[44]": {"target": "Tyrosine-protein kinase ZAP-70 (Homo sapiens) (UniProt P43403)", "conditions": "at 1 µM"}, "[45]": {"target": "Serine/threonine-protein kinase B-raf (Homo sapiens) (UniProt P15056)", "conditions": "at 0.1 µM"}, "[46]": {"target": "Serine/threonine-protein kinase B-raf (Homo sapiens) (UniProt P15056)", "conditions": "at 1 µM"}, "[47]": {"tested_on": "Serine/threonine-protein kinase B-raf (Homo sapiens), P15056 [V600E]", "conditions": "at 0.1 µM"}, "[48]": {"tested_on": "Serine/threonine-protein kinase B-raf (Homo sapiens), P15056 [V600E]", "conditions": "at 1 µM"}, "[49]": {"target": "RAF proto-oncogene serine/threonine-protein kinase (Homo sapiens) (UniProt P04049)", "conditions": "at 0.1 µM"}, "[50]": {"target": "RAF proto-oncogene serine/threonine-protein kinase (Homo sapiens) (UniProt P04049)", "conditions": "at 1 µM"}, "[51]": {"target": "Interleukin-1 receptor-associated kinase 4 (Homo sapiens) (UniProt Q9NWZ3)", "sequence (Q9NWZ3 whole entry)": "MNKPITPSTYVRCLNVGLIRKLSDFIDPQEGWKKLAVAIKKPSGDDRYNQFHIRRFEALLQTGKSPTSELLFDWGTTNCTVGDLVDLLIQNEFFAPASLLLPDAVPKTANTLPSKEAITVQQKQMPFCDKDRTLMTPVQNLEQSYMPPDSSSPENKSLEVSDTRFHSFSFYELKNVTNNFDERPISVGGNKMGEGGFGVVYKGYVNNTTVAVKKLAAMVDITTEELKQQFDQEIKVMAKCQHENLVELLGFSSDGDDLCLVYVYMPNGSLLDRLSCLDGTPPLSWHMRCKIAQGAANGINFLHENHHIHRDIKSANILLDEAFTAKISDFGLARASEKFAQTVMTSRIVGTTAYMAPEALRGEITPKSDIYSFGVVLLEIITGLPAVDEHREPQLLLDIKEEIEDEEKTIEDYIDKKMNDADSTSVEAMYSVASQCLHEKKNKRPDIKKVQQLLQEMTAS", "conditions": "at 0.1 µM"}, "[52]": {"target": "Interleukin-1 receptor-associated kinase 4 (Homo sapiens) (UniProt Q9NWZ3)", "conditions": "at 1 µM"}, "[53]": {"target": "Leucine-rich repeat serine/threonine-protein kinase 2 (Homo sapiens) (UniProt Q5S007)", "sequence (Q5S007 whole entry)": "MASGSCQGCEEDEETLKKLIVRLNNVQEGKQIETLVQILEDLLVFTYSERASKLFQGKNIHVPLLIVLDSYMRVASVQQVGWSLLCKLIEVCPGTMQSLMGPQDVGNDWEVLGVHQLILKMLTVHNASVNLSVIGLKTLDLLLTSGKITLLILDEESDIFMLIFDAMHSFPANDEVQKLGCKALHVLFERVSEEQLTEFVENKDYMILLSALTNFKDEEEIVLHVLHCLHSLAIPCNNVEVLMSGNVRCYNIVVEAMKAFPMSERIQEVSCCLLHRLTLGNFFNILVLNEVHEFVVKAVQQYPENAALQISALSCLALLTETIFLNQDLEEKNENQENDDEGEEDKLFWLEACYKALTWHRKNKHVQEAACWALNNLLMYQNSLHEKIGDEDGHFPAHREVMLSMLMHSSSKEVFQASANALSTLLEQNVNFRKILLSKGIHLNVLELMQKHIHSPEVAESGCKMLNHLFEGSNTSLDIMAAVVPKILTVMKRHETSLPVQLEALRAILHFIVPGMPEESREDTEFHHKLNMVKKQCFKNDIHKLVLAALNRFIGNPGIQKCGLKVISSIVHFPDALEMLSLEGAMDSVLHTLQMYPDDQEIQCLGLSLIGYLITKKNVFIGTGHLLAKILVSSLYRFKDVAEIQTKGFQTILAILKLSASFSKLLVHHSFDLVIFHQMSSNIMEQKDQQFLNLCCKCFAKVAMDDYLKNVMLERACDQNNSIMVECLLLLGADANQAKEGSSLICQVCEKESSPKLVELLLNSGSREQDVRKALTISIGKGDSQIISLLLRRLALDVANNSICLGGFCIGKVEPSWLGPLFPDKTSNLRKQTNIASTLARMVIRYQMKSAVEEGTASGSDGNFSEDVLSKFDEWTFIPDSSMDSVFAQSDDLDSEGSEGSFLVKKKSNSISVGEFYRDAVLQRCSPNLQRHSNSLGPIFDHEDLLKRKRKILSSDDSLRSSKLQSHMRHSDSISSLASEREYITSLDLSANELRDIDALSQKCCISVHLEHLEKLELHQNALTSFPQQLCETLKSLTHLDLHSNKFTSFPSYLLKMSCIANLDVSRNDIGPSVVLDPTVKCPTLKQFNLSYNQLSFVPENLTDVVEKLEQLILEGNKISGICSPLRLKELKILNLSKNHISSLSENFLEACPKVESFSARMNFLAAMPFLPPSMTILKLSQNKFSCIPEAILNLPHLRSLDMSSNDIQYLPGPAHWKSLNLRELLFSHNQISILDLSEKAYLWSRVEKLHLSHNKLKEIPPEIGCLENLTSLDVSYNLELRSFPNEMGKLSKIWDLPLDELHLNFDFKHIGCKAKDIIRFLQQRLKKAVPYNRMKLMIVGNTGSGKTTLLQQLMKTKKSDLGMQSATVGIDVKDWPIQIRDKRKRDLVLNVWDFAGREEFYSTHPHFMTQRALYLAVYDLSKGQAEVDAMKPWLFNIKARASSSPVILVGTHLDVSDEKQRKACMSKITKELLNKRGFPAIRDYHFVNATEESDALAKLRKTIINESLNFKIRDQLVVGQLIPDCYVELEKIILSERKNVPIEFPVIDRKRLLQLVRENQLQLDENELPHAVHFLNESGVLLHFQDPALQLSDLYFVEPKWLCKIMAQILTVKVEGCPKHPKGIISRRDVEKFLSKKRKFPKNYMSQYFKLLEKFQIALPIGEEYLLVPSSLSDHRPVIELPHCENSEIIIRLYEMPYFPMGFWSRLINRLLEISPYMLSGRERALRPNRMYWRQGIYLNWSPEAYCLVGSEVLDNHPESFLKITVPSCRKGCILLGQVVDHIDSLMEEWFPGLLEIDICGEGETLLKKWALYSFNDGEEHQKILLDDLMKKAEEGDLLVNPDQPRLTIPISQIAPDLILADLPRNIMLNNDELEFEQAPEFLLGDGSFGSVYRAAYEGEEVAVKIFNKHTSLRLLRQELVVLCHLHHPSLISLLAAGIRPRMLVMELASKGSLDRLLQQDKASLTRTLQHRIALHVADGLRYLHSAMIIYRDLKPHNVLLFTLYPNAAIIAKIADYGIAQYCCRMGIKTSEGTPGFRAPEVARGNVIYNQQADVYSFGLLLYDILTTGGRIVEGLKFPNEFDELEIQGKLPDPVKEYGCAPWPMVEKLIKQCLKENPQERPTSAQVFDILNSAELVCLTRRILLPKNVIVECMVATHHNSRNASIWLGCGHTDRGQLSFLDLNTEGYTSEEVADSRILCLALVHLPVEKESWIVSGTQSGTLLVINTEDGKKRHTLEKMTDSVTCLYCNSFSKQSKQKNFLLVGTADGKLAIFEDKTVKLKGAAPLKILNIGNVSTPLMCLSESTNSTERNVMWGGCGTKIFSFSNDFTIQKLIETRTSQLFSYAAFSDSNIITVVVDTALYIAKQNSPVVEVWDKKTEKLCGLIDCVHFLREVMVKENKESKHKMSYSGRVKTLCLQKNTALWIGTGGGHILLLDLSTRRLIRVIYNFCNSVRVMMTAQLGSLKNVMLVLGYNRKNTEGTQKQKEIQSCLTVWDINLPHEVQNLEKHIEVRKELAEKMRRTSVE", "conditions": "at 0.1 µM"}, "[54]": {"target": "Leucine-rich repeat serine/threonine-protein kinase 2 (Homo sapiens) (UniProt Q5S007)", "conditions": "at 1 µM"}, "[55]": {"tested_on": "Leucine-rich repeat serine/threonine-protein kinase 2 (Homo sapiens), Q5S007 [G2019S]", "sequence (Q5S007 whole entry G2019S)": "as the sequence (Q5S007 whole entry) above, with G2019S counted along it", "conditions": "at 0.1 µM"}, "[56]": {"tested_on": "Leucine-rich repeat serine/threonine-protein kinase 2 (Homo sapiens), Q5S007 [G2019S]", "conditions": "at 1 µM"}}, "data": [{"smiles": "CNC(=O)Oc1cc(C)c(/C=C/c2cncc(C(=O)NC)c2)c(C)c1", "values": [{"measurement": "inhibition", "setting": "[1]", "value": -1.98, "unit": "%"}, {"measurement": "inhibition", "setting": "[2]", "value": -0.11, "unit": "%"}, {"measurement": "inhibition", "setting": "[3]", "value": 12, "unit": "%"}, {"measurement": "inhibition", "setting": "[4]", "value": 49.6, "unit": "%"}, {"measurement": "inhibition", "setting": "[5]", "value": 7.72, "unit": "%"}, {"measurement": "inhibition", "setting": "[6]", "value": 17.6, "unit": "%"}, {"measurement": "inhibition", "setting": "[7]", "value": 17.7, "unit": "%"}, {"measurement": "inhibition", "setting": "[8]", "value": 61.4, "unit": "%"}, {"measurement": "inhibition", "setting": "[9]", "value": 12.4, "unit": "%"}, {"measurement": "inhibition", "setting": "[10]", "value": 52.8, "unit": "%"}, {"measurement": "inhibition", "setting": "[11]", "value": 5.12, "unit": "%"}, {"measurement": "inhibition", "setting": "[12]", "value": 6.12, "unit": "%"}, {"measurement": "inhibition", "setting": "[13]", "value": 9.51, "unit": "%"}, {"measurement": "inhibition", "setting": "[14]", "value": 49.7, "unit": "%"}, {"measurement": "inhibition", "setting": "[15]", "value": 0.63, "unit": "%"}, {"measurement": "inhibition", "setting": "[16]", "value": -1.51, "unit": "%"}, {"measurement": "inhibition", "setting": "[17]", "value": 7.57, "unit": "%"}, {"measurement": "inhibition", "setting": "[18]", "value": 13.2, "unit": "%"}, {"measurement": "inhibition", "setting": "[19]", "value": 0.78, "unit": "%"}, {"measurement": "inhibition", "setting": "[20]", "value": 3.53, "unit": "%"}, {"measurement": "inhibition", "setting": "[21]", "value": 5.18, "unit": "%"}, {"measurement": "inhibition", "setting": "[22]", "value": 7.85, "unit": "%"}, {"measurement": "inhibition", "setting": "[23]", "value": 3.22, "unit": "%"}, {"measurement": "inhibition", "setting": "[24]", "value": 0.63, "unit": "%"}, {"measurement": "inhibition", "setting": "[25]", "value": 0.21, "unit": "%"}, {"measurement": "inhibition", "setting": "[26]", "value": 10.2, "unit": "%"}, {"measurement": "inhibition", "setting": "[27]", "value": 2.97, "unit": "%"}, {"measurement": "inhibition", "setting": "[28]", "value": 2.24, "unit": "%"}, {"measurement": "inhibition", "setting": "[29]", "value": -0.84, "unit": "%"}, {"measurement": "inhibition", "setting": "[30]", "value": 0.6, "unit": "%"}, {"measurement": "inhibition", "setting": "[31]", "value": 3.83, "unit": "%"}, {"measurement": "inhibition", "setting": "[32]", "value": 24.6, "unit": "%"}, {"measurement": "inhibition", "setting": "[33]", "value": 0.98, "unit": "%"}, {"measurement": "inhibition", "setting": "[34]", "value": 4.03, "unit": "%"}, {"measurement": "inhibition", "setting": "[35]", "value": 1.57, "unit": "%"}, {"measurement": "inhibition", "setting": "[36]", "value": 1.37, "unit": "%"}, {"measurement": "inhibition", "setting": "[37]", "value": 0.68, "unit": "%"}, {"measurement": "inhibition", "setting": "[38]", "value": -0.46, "unit": "%"}, {"measurement": "inhibition", "setting": "[39]", "value": 1.9, "unit": "%"}, {"measurement": "inhibition", "setting": "[40]", "value": 5.43, "unit": "%"}, {"measurement": "inhibition", "setting": "[41]", "value": 4.32, "unit": "%"}, {"measurement": "inhibition", "setting": "[42]", "value": 23.4, "unit": "%"}, {"measurement": "inhibition", "setting": "[43]", "value": 2, "unit": "%"}, {"measurement": "inhibition", "setting": "[44]", "value": -0.7, "unit": "%"}, {"measurement": "inhibition", "setting": "[45]", "value": 4.75, "unit": "%"}, {"measurement": "inhibition", "setting": "[46]", "value": 9.98, "unit": "%"}, {"measurement": "inhibition", "setting": "[47]", "value": 4.23, "unit": "%"}, {"measurement": "inhibition", "setting": "[48]", "value": 8.52, "unit": "%"}, {"measurement": "inhibition", "setting": "[49]", "value": -2.42, "unit": "%"}, {"measurement": "inhibition", "setting": "[50]", "value": 1.27, "unit": "%"}, {"measurement": "inhibition", "setting": "[51]", "value": -1.38, "unit": "%"}, {"measurement": "inhibition", "setting": "[52]", "value": 1.67, "unit": "%"}, {"measurement": "inhibition", "setting": "[53]", "value": 7.04, "unit": "%"}, {"measurement": "inhibition", "setting": "[54]", "value": 10.5, "unit": "%"}, {"measurement": "inhibition", "setting": "[55]", "value": 5.2, "unit": "%"}, {"measurement": "inhibition", "setting": "[56]", "value": 18.7, "unit": "%"}]}]}
